Screening results deposited in PubChem BioAssay by National Center for Advancing Translational Sciences (NCATS).
Shiga inhibitor = blocks Shiga toxin action in Vero cells | Vero cells, Shiga toxin protein synthesis inhibition reporter | actives 9.2% (n = 290,000) | inhibition, % at 38.7 µM; in the data active = inhibition mostly above about 28%, no sharp cut-off; inactive = mostly below about 43%; note: 0% is about no effect
Pf growth 96h = P. falciparum growth inhibition at 96 hours; actives 6.9% (n = 320,000); P. falciparum luciferase reporter growth, 96 h; Potency, µM (titrated, usually from 28.7 µM), for the others: at the top dose activity change, negative = inhibition, actives largely listed as inhibitors; note: potency is the fitted concentration of half-maximal effect; % is set by controls: 0 for no effect and ±100 for the full control effect
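Luminescence readout: decreased luciferase signal marks inhibited growth of reporter-expressing P. falciparum in infected red cells (2% hematocrit, 0.05% parasitemia final), exposed to compound two generations (96 h, 37 C, 5% CO2).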
AMA1 RON2 block = disrupts binding of P. falciparum AMA1 to RON2 | AID 720542 | Potency, µM (series often up to 58.2 µM), for the others: top-dose activity change, negative = inhibition, hits mostly inhibitors | AlphaScreen AMA1-biotinylated RON2 peptide binding | actives 0.2% (n = 360,000);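 note: potency is the fitted concentration of half-maximal effect; 0% = vehicle wells and -100% = peptide control; nearly all actives have a fitted effect of over 45% in size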
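AMA1 (3D7) with his tag at 25 nM final met compounds first, then biotinylated RON2 peptide at 25 nM; detection used donor plus acceptor beads, 10 µg/mL apiece, read by AlphaScreen after 30 min at room temperature.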
Cycloheximide cs = counter-screen for Shiga toxin inhibitors: cycloheximide protein synthesis inhibition; cell reporter, cycloheximide protein synthesis inhibition counterscreen; max response, %; actives 12% (n = 300,000); in the data active = max response mostly above about 13%, no sharp cut-off; inactive = mostly below about 14%; note: read at 38.3 µM for the half of the compounds with a filed dose; 0% is about no effect
HCV inhibitor = blocks hepatitis C virus | actives 3.4% (n = 340,000) | Potency, µM (doses to about 41.8 µM), inactives show top-dose activity change, negative = inhibition, actives largely listed as inhibitors | AID 651820 | Huh7.5.1 HCVcc-Cre infection, luciferase reporter, 44 h; note: potency is the fitted concentration of half-maximal effect; % is set by controls: 0 for no effect and ±100 for the full control effect
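HCVcc-Cre virus at an moi near 0.5 was added right after compound to cells cultured 4 h from seeding (1,000 cells/well). Luciferase activity was determined 44 h later, 15 min after substrate addition at RT.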
Pf growth 48h = P. falciparum growth inhibition at 48 hours (one generation) | Potency, µM (highest dose often 28.7 µM), for inactives: at the top dose activity change, negative = inhibition, most hits filed as inhibitors | P. falciparum luciferase growth in erythrocytes, 48 h | AID 504832 | actives 5.9% (n = 310,000); note: potency is the fitted concentration of half-maximal effect; % is set by controls: 0 for no effect and ±100 for the full control effect
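Read-out is firefly luciferase luminescence from an integrated reporter in P. falciparum, so falling signal marks reduced parasite growth. Infected erythrocytes were at 2% hematocrit and 0.1% parasitemia (final) in Albumax-supplemented RPMI 1640.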
Starred values were filed as active, the others as inactive; u = inconclusive; x = no result shown; + = active, no number; [ ] = another dose, or the depositor's remark. The list is not random: actives were taken first. Their share in the collection is about 21%. Unless noted, calls come from the whole dose curve; as a rule, active = well fitted curve in the direction sought with a large enough effect; inconclusive = small, poorly fitted or top-dose-only effect, or another doubt; inactive = no such curve, though single readings can be large; an effect the other way counts as inactive or inconclusive.

SMILES | Shiga inhibitor | Pf growth 96h | AMA1 RON2 block | Cycloheximide cs | HCV inhibitor | Pf growth 48h
Cc1ccc(-c2cc(C(F)F)n3ncc(C(=O)N4CCc5ccccc5C4)c3n2)cc1 | 30 | 4% | -3% | -2 | 11µM* | 11%
CN(C)S(=O)(=O)c1ccc(N2CCCC2)c(C(=O)NCC2COc3ccccc3O2)c1 (configuration not stated) | x | -23% | 0% | x | -17% | u
Cc1cccc(NC(=O)N2CCCC2)c1 | 25 | 17%[5.75 µM] | -3% | 6 | -3% | 1%
COCC(=O)Nc1nnc(-c2ccc(C(C)(C)C)cc2)s1 | 91* | 16% | 25% | 52* | -2% | 13%
CCOc1ccc(C(=O)NCc2ccccc2OC)cc1 | + | 6% | -15% | 11 | -14% | 0%
O=C(N/N=C/c1cccc(Br)c1)c1ccc(Cn2cc(Br)cn2)o1 | 56* | u | -10% | 17 | u | -11%
CCc1ccc(C2=NN(S(C)(=O)=O)C(c3cccs3)C2)cc1 (configuration not stated) | 88* | 0.29µM* | 13% | 65* | -15% | x
Cc1cc(C)cc(C(=O)N(Cc2ccco2)c2c(N)n(Cc3ccccc3)c(=O)[nH]c2=O)c1 | x | u | 3% | x | 24% | u
COc1ccccc1C(=O)C1CCCN(C(=O)CN2CCCCC2=O)C1 (configuration not stated) | 29 | u | 3% | 19* | 9% | 57%
C=CCN1CC(C(=O)N(CCCN(C)C)C(=O)NCC)CC2c3cccc4[nH]cc(c34)CC21 (configuration not stated) | -3 | 11µM* | x | 12 | x | 19µM*
CCC(=O)Nc1cccc(-c2cn3cccc(C)c3n2)c1 | 54* | 244% | 23% | 39* | -16% | 101%
COc1ccc(CN2C(=O)c3ccc(C(=O)O)cc3C2=O)cc1 | 4 | 9.3µM* | -1% | -3 | 4% | x
COc1cc(C(=O)OCC(=O)NCc2ccc(F)cc2)cc(NC(=O)c2cccs2)c1OC | 11 | 3% | 9% | 1 | -22% | u
Cc1nc2c(c(=O)n1CCC1=CCCCC1)c1nc3ccccc3nc1n2/N=C/c1ccco1 | 54 | 9.3µM* | -20% | 9 | u | 10µM*
CC(=O)c1cc(CN2CCN(C(C)C)C(CCO)C2)cs1 (configuration not stated) | -4 | u | 0% | -2 | -1% | 52%
CSc1ccc(/C=N/NC(=O)c2cc(O)cc(O)c2)cc1 | 41* | 55% | -1% | 22* | 0% | 98%
Nc1ccc(C(=O)N/N=C/c2cccc(Oc3ccccc3)c2)cc1 | 33 | u | -13% | 30* | -20% | 9%
CC1CCN(S(=O)(=O)c2cc(C(=O)N3CCN(c4ccccc4)CC3)ccc2Br)CC1 | x | x | -24% | x | x | x
CCN(CC)C(=O)c1ccc2nc(-c3ccccc3)c(-c3ccccc3)nc2c1 | -7 | 35% | -7% | -1 | 3% | -17%
COc1ccc(-c2nc(CS(=O)CC(=O)NCc3ccc4c(c3)OCO4)c(C)o2)cc1 (configuration not stated) | 20 | 4.7µM* | 0% | -2 | 8% | x
O=[N+]([O-])c1ccc(-c2cnc(SCc3ccccc3Cl)[nH]2)cc1 | 58* | u | -17% | 28* | u | 15%
Cc1c(C(=O)N(CCO)Cc2ccccc2)oc2c(F)cccc12 | 32* | u | -4% | 35* | -20% | 2%
COc1cccc(S(=O)(=O)Nc2ccc3c(c2)C(=O)N(C)C[C@H](OC)[C@H](C)CN[C@@H](C)CO3)c1 | x | x | 10% | x | x | x
Cc1cccc(CSc2cn(CC(=O)N3CCOCC3)c3ccccc23)c1 | 64* | 143% | 2% | 42* | 9% | 120%
C[C@H]1CCCCO[C@@H](CN(C)C(=O)NC2CCCCC2)[C@@H](C)CN([C@@H](C)CO)C(=O)c2cc(NC(=O)Cc3ccccc3)ccc2O1 | x | x | 7% | x | x | x
SMILES | Shiga inhibitor | Pf growth 96h | AMA1 RON2 block | Cycloheximide cs | HCV inhibitor | Pf growth 48h
CCN(CC)S(=O)(=O)c1ccc(OC)c(NC(=O)c2ccc(N3CCCC3=O)cc2)c1 | x | 9.3µM* | -4% | x | -10% | u
CC(C)(C)OC(=O)N[C@H](/C=C/c1ccccc1)C(=O)OC(C)(C)C | x | u | 5% | x | 14% | u
CC(=O)NC(c1ccccc1)c1nc(-c2ccc(F)c(Cl)c2)cs1 (configuration not stated) | x | x | -1% | x | x | x
O=C(NCc1ccc2c(c1)OCO2)Nc1ccc2ccccc2c1 | 9 | 19% | -19% | 11 | 21% | 7%
CCCC1=Nc2cc(C(=O)N3CCN(c4ccccn4)CC3)ccc2Sc2ccc(C)cc21 | 5 | u | -29% | 18 | 11µM* | 9.3µM*
CCc1nnc(SCC(=O)Nc2ccccc2)n1CC1CCCO1 (configuration not stated) | -4 | 17% | -5% | -2 | x | 11%
CN(C)CCNc1cnn(-c2ccccc2)c(=O)c1Cl | 55 | 39% | 8% | 17* | 20% | 15%
Cc1cc(C(=O)CN2C(=O)c3ccccc3S2(=O)=O)c(C)n1CC1CCCO1 (configuration not stated) | -24 | 10% | -2% | -9 | -13% | 2.1µM*
CC(C)CCNC(=O)CCCc1ccccc1 | 44 | 12% | 5% | 8 | 8% | 38%
Cc1cc(O)c(C)c2sc(N)nc12 | -9 | x | x | -5 | x | x
Cc1ccc(CNc2ccccc2C(=O)O)s1 | 8 | 5% | 7% | 8 | 11% | 0%
Cc1ccc(O)c(C(=O)CC(=O)c2ccc(Cl)cc2)c1 | 96* | u | 68% | 38* | 22µM* | u
CC(C)CCC(=O)N1CCOC1=O | -5 | 7% | 5% | -3 | 19% | 10%
CCOc1[nH]n(-c2ccccc2)c(=O)c1C=Nc1ccccc1 | 22 | 3.7µM* | 17% | 5 | -10% | -1%
Cc1cc[n+](CC(=O)Nc2nc3ccccc3s2)cc1 | 3 | u | -9% | 6 | 15% | 15%
COc1ccc(CCn2c(C)cc3c(c2=O)C(c2ccc4c(c2)OCO4)C(C#N)=C(N)O3)cc1OC (configuration not stated) | -17 | x | 0% | -3 | u | 8.3µM*
Cc1cccc(C)c1NC(=O)CN(C)C(=O)C(c1ccccc1)c1ccccc1 | -6 | -18% | -8% | -2 | -21% | -11%
